Molecules are shown by their SMILES. The whole screen tested about 360,000 compounds, of which about 11,000 (3.1%) were called active. Where a call stands in place of a potency, no number is given. Another 4% or so got no clear call; they are omitted. The call rests on the fitted dose curve; in most records, active means well fitted inhibition curve with a large enough effect; inconclusive means small, poorly fitted or top-dose-only effect; inactive means no such curve, though single readings can be large or run the other way. Many of the other results were omitted from the sample, so actives are more common in it than they were.
Potency means the concentration at half of the fitted maximal effect.

This test has as its target Schistosoma mansoni thioredoxin glutathione reductase (TGR) (UniProt Q962Y6). Put plainly: qHTS Assay for the Inhibitors of Schistosoma Mansoni Peroxiredoxins. Further: nearly all actives have a fitted effect of over 60% in size. Particulars: purified TGR, DTNB reduction, TNB absorbance 405 nm; series mostly up to 114 µM. In a few lines: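 Kinetic colorimetric format: TGR-catalysed, NADPH-driven DTNB reduction monitored via TNB absorbance. Enzyme dispensed at 20 nM; compound exposure 15 min at room temperature before reaction start.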
(In general: In qHTS, concentration-response curves come from the screen itself.)
Take `CCc1ccccc1NC(=O)CSc1nc(C)c(C(=O)Nc2ccccc2)c(-c2ccc(Cl)cc2)c1C#N`: the Potency entry was “inactive”.

In the case of `COc1cc(C2CC(=O)N3CN(Cc4ccccc4)CSC3=C2C#N)ccc1OCc1ccccc1` (configuration not stated), the Potency was 8.91 µM (active).

On to `Cc1cc(C)nc(SCc2nnc(SCC(=O)Nc3ncc(C)s3)n2Cc2ccco2)n1`, for which the Potency entry is “inactive”.

As to `NC(=O)CSc1c[nH]c2ccccc12`, the Potency result is “inactive”.

As to `COc1cc(/C=N/Nc2ccc(C)cc2)cc(Br)c1O`, the Potency is 10 µM (active).

For `Cc1cccc(NC(=O)C2CCCN2S(=O)(=O)c2cccc3nsnc23)c1C` (configuration not stated), the Potency entry was “inactive”.

Take `Cn1c(=O)c(Sc2ccc(Cl)cc2)c(O)c2ccccc21`: the Potency result was “inactive”.

For the compound `CCC1=Nc2cc(C(=O)NCC(C)c3ccccc3)ccc2Sc2ccc(C)cc21` (configuration not stated), the Potency entry was “inactive”.

As to `CC(=O)Nc1c(C)nn(-c2ccccc2)c1N1CCC(C(=O)Nc2cc(Cl)ccc2C)CC1`, the Potency result is “inactive”.

Regarding `COCCN(Cc1ccco1)C(=O)Cn1ncc2c([nH]c3ccccc32)c1=O`, the Potency entry is “inactive”.

For `CCC(=O)N1CCc2cc(Br)cc(S(=O)(=O)CCC(=O)N3CCN(c4ccc(F)cc4)CC3)c21`, the Potency result was “inactive”.

Consider `COc1ccc(Cn2c(=O)n(-c3ccccc3C)c(=O)c3c4c(sc32)CN(C(C)=O)CC4)cc1`, for which the Potency entry was “inactive”.

Take `O=C(Nc1nonc1-c1ccc(Cl)cc1)c1ccco1`: the Potency entry was “inactive”.

On to `CC(=O)Nc1ccc(NC(=O)CCCc2nc(-c3ccc(C(C)(C)C)cc3)no2)cc1`, for which the Potency result was “inactive”.

`C=CCNC(=O)/C(=C\c1cccc([N+](=O)[O-])c1)NC(=O)c1ccccc1`: the Potency result was “inactive”.

On to `Cc1ccc(S(=O)(=O)N2CCC(C(=O)N[C@@H](C)C(=O)NCc3ccco3)CC2)cc1`, for which the Potency result was “inactive”.

For the compound `COC(=O)c1ccc(NC(=O)C(C)N2C(=O)c3ccccc3C2=O)cc1` (configuration not stated), the Potency entry is “inactive”.

Take `CN(C)Cc1c(C#N)c2ccccc2n1C`: the Potency result is “inactive”.

With `Cc1ccc(N2CC(NC(=O)Cc3cccs3)CC2=O)cc1` (configuration not stated), the Potency entry is “inactive”.

Turning to `Cc1ccc(Cn2c(CCCNC(=O)C3CCCCC3)nc3ccccc32)cc1`, the Potency result was “inactive”.

Take `COc1cc(C2C3C(=O)N(c4ccccc4)C(=O)C3ON2c2ccccc2)ccc1O` (configuration not stated): the Potency entry is “inactive”.

`Cn1c(SCC(=O)Nc2nccs2)nnc1-c1cccnc1`: the Potency result is “inactive”.

Turning to `COC(=O)c1cc(NC(=O)CCS(=O)(=O)c2cc(Br)cc3c2N(C(=O)C2CC2)CC3)cc(C(=O)OC)c1`, the Potency result is “inactive”.

For the compound `CCOc1ccc(NC(=O)c2c(NCc3cccc(OC)c3OC)sc3c2CCC3)cc1`, the Potency entry is “inactive”.

On to `NS(=O)(=O)c1cccc(NC(=O)COC(=O)/C=C/c2ccco2)c1`, for which the Potency is 6.31 µM (active).

`Cc1ccc(Cl)cc1N1CCN(C(=O)C2CCC(CNS(=O)(=O)c3cccs3)CC2)CC1` (configuration not stated): the Potency result was “inactive”.

Consider `COc1ccc(N/C=C(\C2OC(=O)c3ccccc32)[N+](=O)[O-])cc1` (configuration not stated), for which the Potency result is “inactive”.

`COc1cccc(N2C(=O)C3CCCN3C2c2ccc(F)cc2)c1` (configuration not stated): the Potency result is “inactive”.

For `CCc1cccc(NC(=O)c2cnc(N3CCOCC3)c3ccccc23)c1`, the Potency result is “inactive”.

Turning to `CCC(C)NC(=O)C1c2ccccc2C(=O)N1Cc1ccccc1` (configuration not stated), the Potency entry is “inactive”.

Turning to `COc1ccc(CCNCc2c(C(=O)O)c(C)n(Cc3cccc(C)c3)c2C)cc1OC`, the Potency result is “inactive”.

Turning to `O=C(NC1CCCCC1)c1ccc2c(c1)N(Cc1ccc(Cl)cc1)C(=O)c1ccccc1S2=O` (configuration not stated), the Potency result is “inactive”.

As to `Cc1ccc(NC(=O)Cn2c(=O)n(-c3ccccc3)c(=O)c3c4c(sc32)CCCC4)cc1`, the Potency result is “inactive”.

For the compound `O=C(CSC1CC(=O)N(CCc2ccccc2)C1=O)Nc1ccc(Cl)cc1` (configuration not stated), the Potency result was “inactive”.

As for `COc1ccc(/C(C)=N/NC(=O)c2ccc3nc[nH]c3c2)cc1`, the Potency result is “inactive”.

`COc1ccc(C(=O)NN2C(=O)C3C(c4ccccc4)C=CC(c4ccccc4)C3C2=O)cc1` (configuration not stated): the Potency result was “inactive”.

As to `CCC(=O)N1N=C(c2ccc(OC)cc2)CC1c1cn(-c2ccccc2)nc1-c1cccs1` (configuration not stated), the Potency result is “inactive”.

As to `O=C(CCS(=O)(=O)c1cc(Br)cc2c1N(C(=O)C1CC1)CC2)Nc1ccc(C(F)(F)F)cc1`, the Potency entry is “inactive”.

As for `Cc1cc(C)c2nc(N(CCN(C)C)C(=O)/C=C/c3cccs3)sc2c1`, the Potency result is “inactive”.

Turning to `O=C(/C=C/Sc1ncn[nH]1)c1ccc(Cl)cc1`, the Potency was 0.794 µM (active).

On to `COc1ccccc1OCCNC(=O)c1cc([N+](=O)[O-])cc([N+](=O)[O-])c1`, for which the Potency result was “inactive”.

`CCOC(=O)C(=O)C1C(=O)Nc2ccccc21` (configuration not stated): the Potency is 28.2 µM (active).

As for `COc1ccc2c(c1OC)C(=O)OC2Nc1nc(-c2ccccc2)cs1` (configuration not stated), the Potency is 3.16 µM (active).

On to `CCc1cc(C(c2ccccc2OC)N2CCOCC2)c(NC(=O)c2ccccc2)s1` (configuration not stated), for which the Potency is 20 µM (active).

Turning to `Cc1ccn(C(CC(=O)c2ccc(Br)cc2)C(=O)O)n1` (configuration not stated), the Potency was 8.91 µM (active).

In the case of `CC(NC(=O)c1cc(Sc2ccc(F)cc2F)nc2ccccc12)c1ccccc1` (configuration not stated), the Potency entry is “inactive”.

On to `Cc1cc(-c2ccc(/C=N/n3cnnc3)o2)c([N+](=O)[O-])cc1C`, for which the Potency was 35.5 µM (active).

With `O=C(CC1OC(=O)c2ccccc21)NC1CCCCC1` (configuration not stated), the Potency entry was “inactive”.

Consider `CCOc1cccc(-c2nn3c(-c4ccccn4)nnc3s2)c1`, for which the Potency result was “inactive”.

Regarding `COc1cc2[nH]c(=O)n(Cc3ccc(C(=O)NCc4ccc(C)cc4)cc3)c(=O)c2cc1OC`, the Potency result is “inactive”.

`O=C1[C@@H]2C(c3cccnc3)=NO[C@@H]2C(=O)N1c1ccc(Cl)cc1Cl`: the Potency was 8.91 µM (active).

For `Cc1ccc(CN2CCc3nc(N4CCN(C)CC4)ncc3C2)cc1`, the Potency entry is “inactive”.

Consider `COc1ccc(C(=O)NCC(=O)N/N=C/c2ccc([N+](=O)[O-])o2)cc1OC`, for which the Potency is 17.8 µM (active).

For `NS(=O)(=O)c1ccc2nc(NC(=O)COc3ccccc3)sc2c1`, the Potency entry is “inactive”.

Consider `CCOc1cccc(C(=O)Nc2nnc(S(=O)(=O)N(C)c3ccc(C)cc3)s2)c1`, for which the Potency result was “inactive”.

`CCOC(=O)c1c(NC(=S)NC(=O)/C=C/c2cccs2)sc(C)c1C`: the Potency entry is “inactive”.

Take `CCOC(=O)c1c(C)n(S(=O)(=O)c2ccc(C)cc2C)c2ccc(NS(=O)(=O)c3ccc(C)cc3C)cc12`: the Potency result is “inactive”.

With `Cc1cc(C)cc(OCC(=O)Nc2c(C(=O)c3ccccc3)oc3ccccc23)c1`, the Potency result was “inactive”.

For `CCOc1cc(C2C(C(=O)OC)=CN(C3CCCC3)C=C2C(=O)OC)cc(Br)c1O`, the Potency is 56.2 µM (active).

Turning to `COc1ccccc1C(=O)NCCC(=O)NN1C(=O)NC2(CCCCC2)C1=O`, the Potency result is “inactive”.

For the compound `O=C(NCC(=O)N1CCN(c2ccccc2F)CC1)c1cccs1`, the Potency result is “inactive”.

On to `CCOc1ccccc1NC(=O)C1=C(C)Nc2ncnn2C1c1ccc(NC(C)=O)cc1` (configuration not stated), for which the Potency result was “inactive”.

With `O=C1Oc2ccccc2C(=O)/C1=C/c1ccccc1O`, the Potency was 2 µM (active).

`CCN1C(=O)[C@H]2[C@@H](c3ccc(SC4CCCCC4)c(OC)c3)N[C@@](Cc3ccccc3)(C(=O)OC)[C@H]2C1=O`: the Potency result is “inactive”.

In the case of `COc1ccc(C2CC(c3cccs3)=NN2c2nc(C)c(C(C)=O)s2)cc1OC` (configuration not stated), the Potency entry was “inactive”.

On to `CCCn1c2ccccc2c2cnn(CC(=O)NCCCOC(C)C)c(=O)c21`, for which the Potency entry was “inactive”.

For the compound `Cc1ccc(Cl)cc1N1CCN(S(=O)(=O)c2cc3[nH]c(=O)c(=O)[nH]c3cc2C)CC1`, the Potency result was “inactive”.

Values taken from PubChem BioAssay AID485364 (National Center for Advancing Translational Sciences (NCATS), 2010).
